Compounds with a hit are over-represented: about 6.5% of the library has one in this group of screens.
Vaccinia mCherry = qHTS for Stage-Specific Inhibitors of Vaccinia Orthopoxvirus: mCherry Reporter Primary qHTS; Vaccinia virus mCherry reporter infection, fluorescence; Potency, µM (doses to about 36.5 µM), inactives show at the top dose activity change, negative = inhibition, usual class: inhibitors; 0.63% of 310,000 active; calls by dose curve; tested in A549 cells; note: potency is the fitted concentration of half-maximal effect; nearly all actives have a fitted effect of over 35% in size
VACV Venus inh = qHTS for Stage-Specific Inhibitors of Vaccinia Orthopoxvirus: Venus Reporter Primary qHTS | 0.46% of 330,000 active | Vaccinia virus Venus reporter expression, fluorescence | AID 720580, 2013 | Potency, µM (top dose mostly 36.5 µM), for inactives: top-dose activity change, negative = inhibition, usual class: inhibitors; calls by dose curve; tested in A549 cells; note: potency is the fitted concentration of half-maximal effect; nearly all actives have a fitted effect of over 30% in size
LASV entry inh = qHTS for Inhibitors of binding or entry into cells for Lassa Virus | Lassa virus pseudotype entry inhibition, cell reporter | Potency, µM (series often up to 37.9 µM), for inactives: at the highest dose activity change, negative = inhibition, most hits filed as inhibitors | 1.2% of 300,000 active | AID 540256, 2011; calls by dose curve; tested in HEK293 cells; note: potency is the fitted concentration of half-maximal effect; nearly all actives have a fitted effect of over 50% in size
MARV entry inh = qHTS for inhibitors of binding or entry into cells for Marburg Virus; Marburg virus pseudotyped entry inhibition, cell reporter; Potency, µM (highest dose often 37.8 µM), without a hit: top-dose activity change, negative = inhibition, usual class: inhibitors; 1.8% of 300,000 active; AID 540276, 2011; calls by dose curve; tested in HEK293 cells; note: potency is the fitted concentration of half-maximal effect
FMDV inh = High Throughput Screening for Foot and Mouth Disease Virus Antivirals; FMDV antiviral cell-based qHTS; Potency, µM (highest dose often 57.9 µM), without a hit: at the highest dose activity change, negative = inhibition, hits mostly inhibitors; 1.2% of 410,000 active; AID 1159524, 2015; calls by dose curve; tested in HEK293T cells; note: read-out not given here; potency is the fitted concentration of half-maximal effect; nearly all actives have a fitted effect of over 45% in size
HCMV inh = qHTS Assay for inhibitors of the human cytomegalovirus (HCMV) | HFF cells, HCMV-luciferase reporter, 72 h; hits give low values | activity change, negative = inhibition, % at 57.5 µM | 4.5% of 410,000 active; in the data active = activity change below about -60%; inconclusive = no clear call, values can overlap the other calls; inactive = above about -39%
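Luciferase read-out from HCMV-luciferase-infected HFFs (MOI 1 PFU/cell) 72 h post infection at 37C; compounds added after 16 h cell attachment; activity normalized between buffer-only basal and Salinomycin (10uM) inhibitor controls.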
Starred values were filed as active, the others as inactive; i = inactive; u = inconclusive; x = not tested or not shown; ! = a repeat was not active; [ ] = remark or other dose. % is set by controls: 0 for no effect and ±100 for the full control effect.

SMILES	Vaccinia mCherry	VACV Venus inh	LASV entry inh	MARV entry inh	FMDV inh	HCMV inh
C[C@@H]1O[C@@H](O[C@@H]2C=C3CC[C@@H]4[C@@H](CC[C@]5(C)[C@H](c6ccc(=O)oc6)CC[C@@]45O)[C@@]3(C)CC2)[C@H](O)[C@H](O)[C@H]1O	10µM*	6.3µM*	x	x	x	x
COCCNc1nc2c(c(=O)n(C)c(=O)n2C)n1Cc1cccc(C)c1	x	x	-29%	u	0%	-18
O=C(O)c1cc(N(Cc2ccccc2O)Cc2cc(O)ccc2O)ccc1O	i	-16%	x	x	-21%	x
COc1cc(-c2c(OC)cccc2OC)cc2c1OCCN(C(=O)CCC(=O)c1ccc(F)cc1)C2	-2%	17%	x	x	-7%	x
Cc1cc(N2CCC(C)CC2)n2ncc(-c3ccccc3)c2n1	x	-25%	u	u	u	-64*
O=C(CCN1CCOCC1)NNC(=O)/C(=C/c1ccccc1)NC(=O)c1ccccc1	-19%	-8%	11µM*	u	-10%	1
COc1ccc(NC(=O)CSc2nc3cc(OC)c(OC)cc3c3nc(-c4ccccc4)nn23)cc1Cl	-3%	-8%	7%[46.1 µM]	-5%[46.1 µM]	-20%	-2
CCCN1CCN(CCNC(=O)Nc2ccc(OC)cc2OC)CC1	-5%	3%	23%[46.1 µM]	0%[46.1 µM]	-17%	-2
CCN(CC)C(=O)Cn1c(=O)n(CCCCCC(=O)NCc2ccc(C)cc2)c(=O)c2sccc21	-25%	-13%	6%[46.1 µM]	16%[46.1 µM]	1%	-7
O=C(O)c1ccccc1-c1c2ccc(=O)cc-2oc2cc(O)ccc12	x	x	28µM*	35µM*	x	x
CC1CCN2c3cc(Cl)ccc3CC3(C(=O)OC(C)(C)OC3=O)C2C1 (stereo not given)	-19%	-23%	x	x	x	x
COc1cccc(C(O)c2nc(-c3ccc(N(C)C)cc3)cs2)c1 (stereo not given)	i	-11%	x	x	-4%	-35
Cc1cccc(C(=O)N[C@H]2CC[C@@]34CCCN3C(=O)CCC[C@H]4[C@H]2Cc2ccccc2)c1	x	x	x	x	x	-27
COc1cc(OC)cc(-c2nc3n(n2)C(c2ccccc2)C(C(N)=O)=C(C)N3)c1 (stereo not given)	-12%	-7%	1%[46.1 µM]	-16%[46.1 µM]	-3%	-21
COc1cc(C(=O)OCC(=O)NC2CCCC2)cc(NC(=O)c2ccco2)c1OC	x	x	0%	-13%	8%	-21
COC(=O)[C@H]1[C@@H](c2ccccc2)NC(=O)N(CCc2cc(OC)c(OC)c(OC)c2)[C@@H]1C	x	x	x	-24%[14.2 µM]	x	x
O=C(COc1ccccc1C(=O)Nc1ccccc1F)Nc1ccc(Br)cc1	-21%	-15%	x	x	x	x
COC(=O)C1=C(C(=O)OC)[C@@H]2N(C)c3ccccc3[C@@]23CCC(=O)N(Cc2ccc(OC)cc2)C3=N1	x	x	x	-9%[14.2 µM]	x	x
O=C(O)c1ccc(Nc2nc3ccccc3nc2NS(=O)(=O)c2ccc(F)cc2)cc1	x	x	x	x	16%	21
CCCc1nc2ccccc2n2c(-c3cccc(C)c3)c3c(=O)n(C)c(=O)n(C)c3c12	-14%	-6%	u	u	u	14
NC(=O)c1cccc(-c2cnc(N)c(C(=O)c3cccnc3)n2)c1	6.3µM*	u	x	x	-17%	x
O=C(Nc1ccc(Cl)c([N+](=O)[O-])c1)C(Sc1ccccc1)c1ccccc1 (stereo not given)	-20%	u	u	u	u	-102*
COC(=O)C1[C@H]2SC(C)(C)C(C(=O)OC)N2C(=O)N1Cc1ccccc1 (stereo not given in full)	-1%	-10%	x	x	x	x
CCOC(=O)c1cc(-c2ccccc2)n(CCC(=O)NCCc2ccccc2)c1C	-16%	0%	11µM*	x	-10%	-35
Cc1ccc2c(c1)c(Sc1ccccc1)c(CC(=O)O)n2C	-13%	-4%	6%	9%	-5%	-15
SMILES	Vaccinia mCherry	VACV Venus inh	LASV entry inh	MARV entry inh	FMDV inh	HCMV inh
Cc1ccc(NC(=O)c2cc(C)n(-c3cccc(C)c3)c2C)cc1	-27%	-17%	10µM*	6.5µM*	10%	-5
O=C(O)CSc1ncnc2sc3c(c12)CCC3	-6%	2%	2%	17%	-9%	-14
CCOc1ccc2nc(C)cc(Nc3ccccc3OCC)c2c1	-23%	-15%	u	x	-4%	u
COc1cc(OC)cc(C(=O)Nc2ccc3c(c2)CCCN3C(=O)c2cccs2)c1	-17%	-12%	u	x	u	-77*
CC(=O)c1ccc(OCC(O)CN(C)CCOc2ccc(Br)cc2)cc1 (stereo not given)	-9%	-11%	u	8.9µM*	u	-16
COC[C@H]1O[C@]2(c3ccccc3)CO[C@@H]1[C@@H](C=Cc1ccccc1)C2	x	x	u	26%[14.2 µM]	x	x
Cc1cccnc1NC(=O)c1ccc2c(c1)NC(=O)C(C)S2 (stereo not given)	i	-6%	u	9%	0%	-27
O=C(c1ccc2ccccc2c1)C1CCCN(C(=O)CN2C(=O)CSC2=O)C1 (stereo not given)	i	-7%	18%[46.1 µM]	17%[46.1 µM]	11%	-68*
Cc1cc(NCCCCO)n2c(nc3ccccc32)c1C#N	-7%	-8%	u	9%	-24%	-40
COc1ccc(NC(=O)c2ccccc2[N+](=O)[O-])cc1	-13%	-7%	12%	6%	50%	u
Cc1c(/C=N/Nc2nc3ccccc3[nH]2)c2ccccc2n1C	i	-28%	u	u	u	-96*
O=C1CCCc2oc3c(cc(NS(=O)(=O)c4ccc5c6c(cccc46)C(=O)N5)c4ccccc43)c21	u	-22%	3%[46.1 µM]	11µM*	-9%	u
Cn1cc(CN2CCCC(CNC(=O)c3ccc4c(c3)OCO4)C2)c2ccccc21 (stereo not given)	-3%	-19%	18%[46.1 µM]	7.9µM*	-2%	52
COc1ccc(/C=C/c2c([N+](=O)[O-])c(=O)n(C)c(=O)n2C)cc1O	x	x	-24%	u	u	-103*
CC1(C)CC(NNCCC#N)=CC(=[N+]2CCCC2)C1	-2%	10%	-13%	-3%[46.1 µM]	2%	u
COc1ccc(CN(C2CCCC2)S(=O)(=O)c2cc(Br)ccc2Br)c(OC)c1	x	x	x	u	x	-39
Cc1ccc(N2C(N)=NC(N)=NC23CCCC3)c(C)c1	x	1%	5%	37%	-18%	-67*
COc1ccc2[nH]cc(CCNc3ncncc3-c3ccccc3C)c2c1	x	x	x	x	20µM*	x
Cc1c(C)c2ccc(OCC(=O)Nc3ccccn3)c(C)c2oc1=O	x	x	x	x	-10%	-84*
O=c1c2ccccc2sn1-c1ccccc1F	-14%	u	x	x	0%	-109*
CC(=O)c1ccc(NC(=S)Nc2ccc3cn[nH]c3c2)cc1	6%	-7%	-30%	10%[14.2 µM]	27%	-68*
COCCCNC(=O)CCn1c(=O)c2ccccc2n(CC(=O)Nc2c(C)cc(C)cc2C)c1=O	1%	-5%	-4%[46.1 µM]	2%[46.1 µM]	14%	16
